From PubChem BioAssay AID1259421 (Broad Institute, 2018)
Where “and” joins values, the source holds several entries; their conditions need not be identical. Equal values may be shown once. Among all 6,400 compounds or so, about 610 (9.5%) were called active. This excerpt belongs to a sample that is enriched for actives. Unmarked numbers belong to inactive results. Rule as the data show it: active = activity change below about -70%; inconclusive = no clear call, values can overlap the other calls; inactive = above that.

Assay: T. gondii ME49Luc in HeLa cells, luciferase assay, 72 h, no IFN-y (AID 1259421)
Conditions: hits give low values, concentration not given here

Compound	activity change, negative = inhibition
COc1cc2c(cc1OC)CN(CCc1ccc(NC(=O)c3cc(OC)c(OC)cc3NC(=O)c3cnc4ccccc4c3)cc1)CC2	1.38%
Cc1cc(-c2ccc(CC(=O)Nc3ccc(-c4cccnc4)cc3)cc2)ccn1	6.98%
C[C@H](CCC(=O)O)[C@@H]1CC[C@H]2[C@@H]3CC[C@@H]4C[C@H](O)CC[C@]4(C)[C@H]3CC[C@@]21C	11.8%
CCN(CC)S(=O)(=O)c1ccc(C(=O)O)cc1	-0.641% and 12.4%
O=C(O)c1ccc2cc(-c3ccc(O)c(C45CC6CC(CC(C6)C4)C5)c3)ccc2c1	-56%
CCOC(=O)C1=C(N)Oc2ccc(Br)cc2[C@H]1[C@H](C#N)C(=O)OCC	-65.8%
O=C(O)c1ccc(NC2OCC(O)C(O)C2O)cc1 (stereo not drawn)	11.7%
CCc1nc(N)nc(N)c1-c1ccc(Cl)cc1	-89.2% (active) and -80% (active)
CC(C)=CCc1c(O)cc2oc(C)cc(=O)c2c1O	1.96%
CCN(CC)CCNC(=O)c1c(C)[nH]c(/C=C2\C(=O)Nc3ccc(F)cc32)c1C	-75.8% (active)
Cc1[nH]c(/C=C2/C(=O)Nc3ccc(F)cc32)c(C)c1C(=O)NC[C@H](O)CN1CCOCC1	-69.2%
CC(C)C(NS(=O)(=O)c1ccc(-c2ccc(Br)cc2)cc1)C(=O)O (stereo not drawn)	9.87%
S=c1[nH]c2ccccc2s1	14.8% and 4.19%
O=C(CN1CCNCC1)NC1CCCCC1	-5.36%
COC(=O)C[C@H]1C(C)(C)C(=O)[C@@H]2CC3=C4CC(=O)O[C@@H](c5ccoc5)[C@]4(C)CCC3[C@@]1(C)C2=O (stereo partly drawn)	-15.9%
O=C(Nc1cccnn1)N1CCC(=Cc2cccc(Oc3ccc(C(F)(F)F)cn3)c2)CC1	-18.9%
OC(CCl)CN1CC[N+]2(CC1)CC[N+]1(CCN(CC(O)CCl)CC1)CC2 (stereo not drawn)	9.78%
C[C@]12CC[C@@H]3c4ccc(O)cc4CC[C@H]3[C@@H]1CC[C@@H]2O	-81.4% (active) and -83.1% (active)
OCC1OC(n2cnc3c(NC4CCCC4)nc(Cl)nc32)C(O)C1O (stereo not drawn)	-5.92%
O=c1ccc2ccc(OCCCCN3CCN(c4cccc5sccc45)CC3)cc2[nH]1	10.5%
CC(C)C1C2CCC(C2)C1N (stereo not drawn)	-31.8%
C[C@]12CCC3c4ccc(OC(=O)c5ccccc5)cc4CCC3C1CCC2=O (stereo partly drawn)	-55.9%
COc1ccc(-c2cc(=O)c3c(OC)c(OC)c(OC)c(OC)c3o2)cc1OC	14.2%
CC(C)C1CCC(C(=O)N[C@H](Cc2ccccc2)C(=O)O)CC1 (stereo partly drawn)	20.3%
O=C(CC(c1ccccc1)c1ccccc1)N1CCN(C(c2ccccc2)c2ccccc2)CC1	61.6%
O=c1cc(-c2ccc(O)cc2)oc2ccc(O)cc12	-46.2%
COc1ccc([C@H]2COc3c(ccc(O)c3OC)C2)c(OC)c1O	8.53%

Compound	activity change, negative = inhibition
C=CCNC1=C2C[C@@H](C)C[C@H](OC)[C@H](O)[C@@H](C)/C=C(\C)[C@H](OC(N)=O)[C@@H](OC)/C=C\C=C(/C)C(=O)NC(=CC1=O)C2=O	-56%
CSC1SCC2C(=O)N(C)C(C(C)C)C(=O)OCC(NC(=O)c3cnc4ccccc4n3)C(=O)NC(C)C(=O)N(C)C1C(=O)N(C)C(C(C)C)C(=O)OCC(NC(=O)c1cnc3ccccc3n1)C(=O)NC(C)C(=O)N2C (stereo not drawn)	-84.4% (active)
C[C@]12CCC(=O)C=C1CCC1C2[C@@H](O)C[C@@]2(C)C1CC[C@]2(O)C(=O)COC(=O)CCC(=O)O (stereo partly drawn)	-4.51% and -4.05%
O=C(O)c1cc2cccc([N+](=O)[O-])c2[nH]1	8.58%
COc1cc2c(cc1OC)[C@@H]1C(=O)c3ccc4c(c3O[C@@H]1CO2)C=CC(C)(C)O4	-20.6%
Cc1c(N)cccc1Cn1ccc(OCCc2cccs2)cc1=O	1.77%
CC1(C)O[C@@H]2CC3C4CCC5=CC(=O)C=C[C@]5(C)C4[C@@H](O)C[C@]3(C)[C@]2(C(=O)CO)O1 (stereo partly drawn)	0.966%
Cc1cc(Nc2cc(N3CCN(C)CC3)nc(Sc3ccc(NC(=O)C4CC4)cc3)n2)n[nH]1	-15.4% and -14.2% and -8.95%
CCC[C@@H](NC(=O)N1C(=O)C(CC)(CC)[C@@H]1Oc1ccc(C(=O)N2CCN(C)CC2)cc1)c1ccc2c(c1)OCO2	4.37%
CC(C)(C(=O)O)c1ccc(C(=O)CCCN2CCC(OC(c3ccccc3)c3ccccc3)CC2)cc1	6.98%
CS(=O)c1ccc(-c2nc(-c3ccc(F)cc3)c(-c3ccncc3)[nH]2)cc1 (stereo not drawn)	-85.1% (active) and -89.6% (active)
Cc1ccc2c(c1)C(=O)C1(O)CCN(c3ccccc3)C1=N2 (stereo not drawn)	12.8%
Cc1c(Cn2ccnc2)c2ccccc2n1CCC(=O)O	13%
COc1cc2c(cc1OC)C1Cc3ccc(OC)c(OC)c3CN1CC2 (stereo not drawn)	8.53%
CC(C)OC(=O)OCOP(=O)(CO[C@H](C)Cn1cnc2c(N)ncnc21)OCOC(=O)OC(C)C	-84% (active)
N#C/C(=C\c1ccc(O)c(O)c1)C(N)=O	16.2% and 6.7%
NC(=NCCCCCCN=C(N)/N=C(\N)Nc1ccc(Cl)cc1)/N=C(\N)Nc1ccc(Cl)cc1	-58%
C[C@@]12CCc3occc3[C@H]1CC[C@@]13C[C@@H](CC[C@H]12)[C@@](O)(CO)C3	14.1%
C[C@H](NC(=O)[C@@H](O)c1cc(F)cc(F)c1)C(=O)N[C@@H]1C(=O)N(C)c2ccccc2-c2ccccc21	26.6%
CCc1cc(C(C)=O)c(O)cc1OCCCCCC(C)(C)c1nn[nH]n1	50.8% and 31.2%
CC1(C)CCC(c2ccc(Cl)cc2)=C(CN2CCN(c3ccc(C(=O)NS(=O)(=O)c4ccc(N[C@H](CCN5CCOCC5)CSc5ccccc5)c(S(=O)(=O)C(F)(F)F)c4)cc3)CC2)C1	-89% (active)
O=c1cc(-c2ccc(O)cc2)oc2cc(O)ccc12	22.2%
COc1ccc2c(O[C@H]3CC4C(=O)N(C)CCCC/C=C\[C@@H]5C[C@@]5(C(=O)NS(=O)(=O)C5CC5)NC(=O)[C@@H]4C3)cc(-c3nc(C(C)C)cs3)nc2c1C (stereo partly drawn)	-71.4% (active)
CCOC(=O)Nc1c[n+](N2CCOCC2)no1	8.47%
CNCCn1c(=O)c2cc(OC)c(OC)cc2c2cnc3cc4c(cc3c21)OCO4	-94.2% (active)
CCCN1CCN(c2ccc(C(=O)NC3(C(=O)NCC#N)CCCCC3)cc2)CC1	15.1%
